The supplement of paper PMC10849652
Of roughly 7,900 targets only a part is listed; those with a hit were picked by preference. About 0.6% of all pairs of compound and target were hits. Unmarked numbers belong to inactive results.

Experiments:
Assay in all cases: log2 fold change, soluble protein after heating vs DMSO (PISA); higher = thermal stabilisation; K562 cells, 10 uM, 30 min; active = over 0.2 and 3.5 SD of the protein, either way, in both replicates (recomputed)
[1] = compound: CN1CCN(CCOc2cc(OC3CCOCC3)c3c(Nc4c(Cl)ccc5c4OCO5)ncnc3c2)CC1 [saracatinib]
Procedure, shortened: (§1)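 K562 cells at 2×10^6 cells/mL were treated for 30 min with 10 μM compound, and aliquots were heated for 3 min over 48°C-58°C before pooling. Extraction used PBS with 0.5% NP-40 at 4°C, and soluble protein was the supernatant after 21,000xg for 90 min, measured by TMTpro 16plex LC-MS/MS with channel sums equalised. Thermal stability values, relative to control samples and from duplicates, are log2 fold changes.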

[2] = compound: CN1CCN(c2nc(C3=C(c4c[nH]c5ccccc45)C(=O)NC3=O)c3ccccc3n2)CC1 [sotrastaurin]
Procedure, shortened: as §1

[3] = compound: CN1CC[C@H](c2c(O)cc(O)c3c(=O)cc(-c4ccccc4Cl)oc23)[C@H](O)C1 [alvocidib]
Procedure, shortened: as §1

[4] = compound: CN1CCc2c(c3ccccc3n2Cc2ccc(C(=O)NO)cc2)C1 [Tubastatin A]
Procedure, shortened: as §1

[5] = compound: CNC(=O)C1=CC=CC=C1NC2=NC(=NC=C2Cl)NC3=C(C=C(C=C3)N4CCOCC4)OC
Procedure, shortened: as §1

[6] = compound: CNC(=O)c1ccc(Nc2ncc(C(F)(F)F)c(NCc3nccnc3N(C)S(C)(=O)=O)n2)cc1 [defactinib]
Procedure, shortened: as §1

[7] = compound: CNCc1ccc(-c2[nH]c3cc(F)cc4c3c2CCNC4=O)cc1 [rucaparib]
Procedure, shortened: as §1

[8] = compound: CNc1nc(-c2ccc3c(N)n[nH]c3c2)cc(N2C[C@@H](C(=O)NC3CCCCC3)CC[C@H]2C)n1
Procedure, shortened: as §1

[9] = compound: COC(=O)N[C@@H](C)CNc1nccc(-c2cn(C(C)C)nc2-c2cc(Cl)cc(NS(C)(=O)=O)c2F)n1 [encorafenib]
Procedure, shortened: as §1

[10] = compound: COC(=O)[C@H](CCSC)NC(=O)C1=C(C=C(C=C1)NC[C@H](CS)N)C2=CC=CC=C2
Procedure, shortened: as §1

[11] = compound: COC1=CC=C(C=C1)CN2C=CC3=C2C=C(C=C3)C(=O)NO
Procedure, shortened: as §1

[12] = compound: CON(C)C(=O)N1N=C(c2cc(F)ccc2F)S[C@@]1(CCCN)c1ccccc1 [filanesib]
Procedure, shortened: as §1

[13] = compound: CO[C@H]1C[C@@H]2CC[C@@H](C)[C@@](O)(O2)C(=O)C(=O)N2CCCC[C@H]2C(=O)O[C@H]([C@H](C)C[C@@H]2CC[C@H](n3cnnn3)[C@H](OC)C2)CC(=O)[C@H](C)/C=C(\C)[C@@H](O)[C@@H](OC)C(=O)[C@H](C)C[C@H](C)/C=C/C=C/C=C/1C [zotarolimus]
Procedure, shortened: as §1

[14] = compound: COc1cc(C(=O)O)ccc1NC(=O)[C@@H]1N[C@@H](CC(C)(C)C)[C@](C#N)(c2ccc(Cl)cc2F)[C@H]1c1cccc(Cl)c1F [idasanutlin]
Procedure, shortened: as §1

[15] = compound: COc1cc(Nc2ncc3c(n2)-c2ccc(Cl)cc2C(c2c(F)cccc2OC)=NC3)ccc1C(=O)O [alisertib]
Procedure, shortened: as §1

[16] = compound: COc1cc2ncnc(Nc3ccc(F)c(Cl)c3)c2cc1OCCCN1CCOCC1 [gefitinib]
Procedure, shortened: as §1

[17] = compound: COc1cccc2cc(-c3nc([C@H]4CC[C@H](C(=O)O)CC4)n4ncnc(N)c34)[nH]c12
Procedure, shortened: as §1

[18] = compound: CS(=O)(=O)N1CCN(Cc2cc3nc(-c4cccc5[nH]ncc45)nc(N4CCOCC4)c3s2)CC1 [pictilisib]
Procedure, shortened: as §1

[19] = compound: COc1cc2nc(-c3cc(F)ccc3O)nc(N[C@@H]3CNC[C@H]3C(C)(C)O)c2cc1OC
Procedure, shortened: as §1

[20] = compound: CS(=O)(=O)CCNCc1ccc(-c2ccc3ncnc(Nc4ccc(OCc5cccc(F)c5)c(Cl)c4)c3c2)o1 [lapatinib]
Procedure, shortened: as §1

Sequence of UniProt Q9H773 (Q9H773 whole entry, looked up): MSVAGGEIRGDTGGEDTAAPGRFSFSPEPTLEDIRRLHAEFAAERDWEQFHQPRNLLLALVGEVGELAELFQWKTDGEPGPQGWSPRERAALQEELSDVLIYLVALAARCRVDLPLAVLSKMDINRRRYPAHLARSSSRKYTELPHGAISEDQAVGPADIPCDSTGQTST
Sequence of UniProt Q96DF8 (Q96DF8 whole entry, looked up): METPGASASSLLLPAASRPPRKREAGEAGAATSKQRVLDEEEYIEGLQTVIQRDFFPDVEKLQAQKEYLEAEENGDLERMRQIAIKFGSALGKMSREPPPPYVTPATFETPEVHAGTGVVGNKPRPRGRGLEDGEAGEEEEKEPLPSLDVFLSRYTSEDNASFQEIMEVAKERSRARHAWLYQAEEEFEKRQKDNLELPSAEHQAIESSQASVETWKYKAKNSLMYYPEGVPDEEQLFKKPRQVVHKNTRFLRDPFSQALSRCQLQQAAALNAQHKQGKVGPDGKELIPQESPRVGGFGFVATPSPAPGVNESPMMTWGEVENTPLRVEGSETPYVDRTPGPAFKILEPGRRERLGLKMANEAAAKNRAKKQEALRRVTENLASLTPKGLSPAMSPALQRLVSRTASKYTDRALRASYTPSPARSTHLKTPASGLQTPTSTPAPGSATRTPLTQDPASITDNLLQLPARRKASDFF
Sequence of UniProt P18074 (P18074 whole entry, looked up): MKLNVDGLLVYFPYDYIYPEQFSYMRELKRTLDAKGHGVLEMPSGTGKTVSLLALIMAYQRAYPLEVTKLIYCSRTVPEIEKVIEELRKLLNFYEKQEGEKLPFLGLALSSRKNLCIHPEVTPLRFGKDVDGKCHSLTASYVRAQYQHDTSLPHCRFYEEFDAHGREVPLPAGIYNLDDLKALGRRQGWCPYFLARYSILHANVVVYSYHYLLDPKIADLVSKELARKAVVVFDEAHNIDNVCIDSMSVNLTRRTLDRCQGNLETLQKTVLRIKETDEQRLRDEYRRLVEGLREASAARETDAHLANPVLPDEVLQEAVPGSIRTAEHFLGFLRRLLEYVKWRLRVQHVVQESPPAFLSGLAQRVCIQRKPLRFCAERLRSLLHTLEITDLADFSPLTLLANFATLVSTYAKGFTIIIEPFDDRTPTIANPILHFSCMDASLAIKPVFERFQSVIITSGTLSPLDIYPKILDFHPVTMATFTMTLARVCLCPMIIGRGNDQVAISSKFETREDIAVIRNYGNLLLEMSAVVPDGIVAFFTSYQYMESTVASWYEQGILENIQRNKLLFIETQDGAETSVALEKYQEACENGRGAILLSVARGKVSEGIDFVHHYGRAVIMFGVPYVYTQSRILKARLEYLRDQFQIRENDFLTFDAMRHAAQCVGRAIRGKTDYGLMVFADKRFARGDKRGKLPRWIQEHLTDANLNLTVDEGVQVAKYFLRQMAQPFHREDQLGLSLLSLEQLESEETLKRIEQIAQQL
Sequence of UniProt Q9UER7 (Q9UER7 whole entry, looked up): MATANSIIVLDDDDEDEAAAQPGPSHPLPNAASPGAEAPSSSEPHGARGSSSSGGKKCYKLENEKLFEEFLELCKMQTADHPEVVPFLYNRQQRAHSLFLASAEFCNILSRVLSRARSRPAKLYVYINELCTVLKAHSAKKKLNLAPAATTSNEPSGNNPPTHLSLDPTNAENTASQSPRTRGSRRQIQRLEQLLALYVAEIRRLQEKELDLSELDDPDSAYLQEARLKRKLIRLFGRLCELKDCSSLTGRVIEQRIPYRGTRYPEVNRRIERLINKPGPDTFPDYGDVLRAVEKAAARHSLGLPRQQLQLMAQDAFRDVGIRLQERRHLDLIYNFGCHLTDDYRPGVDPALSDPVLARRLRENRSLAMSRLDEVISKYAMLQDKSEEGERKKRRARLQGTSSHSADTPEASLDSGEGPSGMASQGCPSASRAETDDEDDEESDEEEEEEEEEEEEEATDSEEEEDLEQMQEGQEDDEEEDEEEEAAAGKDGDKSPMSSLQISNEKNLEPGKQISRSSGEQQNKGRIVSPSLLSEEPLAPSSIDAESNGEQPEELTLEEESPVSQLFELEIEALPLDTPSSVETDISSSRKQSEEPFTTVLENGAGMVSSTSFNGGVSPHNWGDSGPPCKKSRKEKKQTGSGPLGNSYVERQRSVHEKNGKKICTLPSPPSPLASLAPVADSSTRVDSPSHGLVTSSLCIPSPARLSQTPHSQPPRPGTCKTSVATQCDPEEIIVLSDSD
Sequence of UniProt P25685 (P25685 whole entry, looked up): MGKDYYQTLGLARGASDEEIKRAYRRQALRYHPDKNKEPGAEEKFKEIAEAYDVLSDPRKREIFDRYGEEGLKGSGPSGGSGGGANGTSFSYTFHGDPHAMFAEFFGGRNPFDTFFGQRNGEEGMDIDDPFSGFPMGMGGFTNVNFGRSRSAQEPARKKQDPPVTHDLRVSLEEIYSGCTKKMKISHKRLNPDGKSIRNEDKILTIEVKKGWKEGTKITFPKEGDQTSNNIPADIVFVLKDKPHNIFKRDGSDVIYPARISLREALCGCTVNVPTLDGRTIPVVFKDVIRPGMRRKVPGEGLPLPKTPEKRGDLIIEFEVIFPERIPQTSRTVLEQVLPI
Sequence of UniProt Q9C073 (Q9C073 whole entry, looked up): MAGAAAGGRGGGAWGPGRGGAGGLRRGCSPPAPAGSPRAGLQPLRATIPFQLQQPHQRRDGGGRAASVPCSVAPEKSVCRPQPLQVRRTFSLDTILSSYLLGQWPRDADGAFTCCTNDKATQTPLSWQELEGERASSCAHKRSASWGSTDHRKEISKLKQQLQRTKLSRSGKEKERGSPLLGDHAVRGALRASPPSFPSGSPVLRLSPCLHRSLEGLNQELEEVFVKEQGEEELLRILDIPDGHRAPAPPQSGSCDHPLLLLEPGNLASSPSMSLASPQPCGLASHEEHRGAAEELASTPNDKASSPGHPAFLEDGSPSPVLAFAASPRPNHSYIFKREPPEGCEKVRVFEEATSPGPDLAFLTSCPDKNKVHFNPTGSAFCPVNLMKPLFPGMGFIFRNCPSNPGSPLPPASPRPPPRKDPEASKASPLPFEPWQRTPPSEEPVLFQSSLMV
Sequence of UniProt Q6IAN0 (Q6IAN0 whole entry, looked up): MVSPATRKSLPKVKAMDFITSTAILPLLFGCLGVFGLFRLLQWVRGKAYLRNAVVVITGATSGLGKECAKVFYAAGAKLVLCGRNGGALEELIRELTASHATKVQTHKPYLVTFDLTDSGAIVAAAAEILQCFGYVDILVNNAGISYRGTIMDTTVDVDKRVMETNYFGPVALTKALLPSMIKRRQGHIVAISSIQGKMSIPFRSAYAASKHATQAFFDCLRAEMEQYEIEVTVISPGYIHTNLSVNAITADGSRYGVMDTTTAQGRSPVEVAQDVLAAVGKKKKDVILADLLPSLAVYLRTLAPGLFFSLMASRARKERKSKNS
Sequence of UniProt Q6P3W2 (Q6P3W2 whole entry, looked up): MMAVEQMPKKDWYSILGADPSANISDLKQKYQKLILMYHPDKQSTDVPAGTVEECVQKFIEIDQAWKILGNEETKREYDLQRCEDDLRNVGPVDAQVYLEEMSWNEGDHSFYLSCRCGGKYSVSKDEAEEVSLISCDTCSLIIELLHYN
Sequence of UniProt Q9NYP7 (Q9NYP7 whole entry, looked up): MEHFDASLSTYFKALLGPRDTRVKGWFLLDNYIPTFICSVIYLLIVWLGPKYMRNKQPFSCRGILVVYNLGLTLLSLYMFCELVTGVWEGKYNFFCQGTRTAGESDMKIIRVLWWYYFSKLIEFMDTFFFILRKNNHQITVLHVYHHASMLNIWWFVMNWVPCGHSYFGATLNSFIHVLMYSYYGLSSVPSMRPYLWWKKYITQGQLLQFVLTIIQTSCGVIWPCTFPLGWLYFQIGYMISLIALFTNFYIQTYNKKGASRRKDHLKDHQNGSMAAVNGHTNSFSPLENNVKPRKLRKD
Sequence of UniProt Q16643 (Q16643 whole entry, looked up): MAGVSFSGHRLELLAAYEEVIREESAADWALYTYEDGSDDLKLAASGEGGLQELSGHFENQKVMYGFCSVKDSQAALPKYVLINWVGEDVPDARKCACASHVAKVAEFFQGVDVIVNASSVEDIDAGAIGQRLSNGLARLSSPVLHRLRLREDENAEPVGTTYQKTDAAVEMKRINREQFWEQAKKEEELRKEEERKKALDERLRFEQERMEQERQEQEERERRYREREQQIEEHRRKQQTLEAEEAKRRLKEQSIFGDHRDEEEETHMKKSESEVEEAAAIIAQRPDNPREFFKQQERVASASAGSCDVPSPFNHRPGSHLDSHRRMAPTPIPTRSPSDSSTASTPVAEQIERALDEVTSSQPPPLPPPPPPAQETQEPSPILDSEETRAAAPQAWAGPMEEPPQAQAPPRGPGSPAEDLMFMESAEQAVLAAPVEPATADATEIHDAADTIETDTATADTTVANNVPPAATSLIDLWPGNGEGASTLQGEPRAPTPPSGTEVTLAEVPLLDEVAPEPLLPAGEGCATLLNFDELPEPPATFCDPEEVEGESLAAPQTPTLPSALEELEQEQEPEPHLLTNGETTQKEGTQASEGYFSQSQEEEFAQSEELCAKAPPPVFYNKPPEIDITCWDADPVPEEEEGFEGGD
Sequence of UniProt Q8N5C7 (Q8N5C7 whole entry, looked up): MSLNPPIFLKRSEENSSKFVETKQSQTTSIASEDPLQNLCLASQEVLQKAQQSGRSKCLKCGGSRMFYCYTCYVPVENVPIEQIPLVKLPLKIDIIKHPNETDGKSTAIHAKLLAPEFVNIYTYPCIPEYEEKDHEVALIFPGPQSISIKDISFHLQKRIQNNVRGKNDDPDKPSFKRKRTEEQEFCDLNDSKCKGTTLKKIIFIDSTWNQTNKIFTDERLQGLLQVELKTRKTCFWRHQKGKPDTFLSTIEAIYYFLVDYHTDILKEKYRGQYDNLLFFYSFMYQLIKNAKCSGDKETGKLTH

| Target | log2 fold change [1] | log2 fold change [2] | log2 fold change [3] | log2 fold change [4] | log2 fold change [5] | log2 fold change [6] | log2 fold change [7] | log2 fold change [8] | log2 fold change [9] | log2 fold change [10] | log2 fold change [11] | log2 fold change [12] | log2 fold change [13] | log2 fold change [14] | log2 fold change [15] | log2 fold change [16] | log2 fold change [17] | log2 fold change [18] | log2 fold change [19] | log2 fold change [20] |
| --- | --- | --- | --- | --- | --- | --- | --- | --- | --- | --- | --- | --- | --- | --- | --- | --- | --- | --- | --- | --- |
| DHRS13 (UniProt Q6UX07) | -0.03 | -0.17 | -0.139 | 0.105 | 0.024 | -0.032 | 0.188 | 0.174 | 0.021 | -0.114 | -0.096 | 0.298 | 0.271 | 0.057 | -0.011 | 0.081 | -0.002 | 0.026 |  |  |
| DBN1 isoform 3 (UniProt Q16643) | 0.121 | 0.001 | -0.044 | -0.094 | -0.042 | -0.06 | 0.041 | -0.011 | 0.097 | -0.033 | 0.012 | 0.182 | 0.074 | 0.061 | -0.023 | 0.05 | 0.084 | -0.111 | -0.024 | -0.041 |
| DCTPP1 (UniProt Q9H773) | 0.012 | 0.031 | -0.033 | 0.031 | -0.075 | -0.008 | -0.011 | -0.022 | -0.072 | 0.002 | 0.023 | -0.02 | 0.083 | -0.061 | -0.067 | 0 | 0.038 | -0.05 | -0.091 | -0.058 |
| DAXX (UniProt Q9UER7) | -0.001 | -0.078 | 0 | 0.122 | -0.142 | 0.005 | 0.048 | 0.018 | -0.097 | 0.109 | 0.248 | 0.008 | 0.055 | -0.067 |  | -0.125 |  | 0.247 | 0.283 | -0.05 |
| DNAJB1 (UniProt P25685) | -0.003 | -0.03 | -0.094 | -0.001 | -0.011 | -0.05 | -0.025 | -0.033 | -0.009 | -0.017 | 0.07 | -0.013 | 0.007 | -0.032 | -0.063 | 0.06 | 0.003 | 0.005 | 0.046 | -0.032 |
| FAM117A (UniProt Q9C073) | -0.019 | 0.009 | -0.077 | 0.058 | -0.268 (active) | -0.141 | -0.079 | 0.083 | -0.023 | 0.009 | 0.105 | -0.025 | 0.008 | 0.076 | 0 | -0.004 | 0.024 | -0.019 | -0.059 | -0.026 |
| ELF1 (UniProt P32519) | 0.02 | -0.027 | -0.101 | 0.075 | 0.013 |  | -0.301 | -0.03 | 0.018 |  | 0.001 | 0.028 | -0.019 | 0.089 |  | 0.01 |  |  | -0.297 | -0.12 |
| DMXL1 (UniProt Q9Y485) | 0.014 | 0.001 | -0.068 | -0.011 | -0.065 | -0.035 | 0.076 | -0.017 | 0.043 | -0.047 | 0.023 | 0.046 | -0.008 | -0.012 | -0.003 | -0.029 | -0.003 | -0.015 | 0.02 | -0.02 |
| DHRS7B (UniProt Q6IAN0) | -0.003 | 0.148 | -0.18 | -0.019 | 0.051 | -0.067 | 0.029 | 0.071 | -0.008 | -0.016 | 0.012 | 0.03 | -0.058 | -0.03 | 0.012 | 0.056 | -0.025 | -0.143 | 0.335 (active) | 0.109 |
| ELOVL5 isoform 2 (UniProt Q9NYP7) | -0.037 | -0.084 | -0.021 | -0.085 | -0.032 | -0.016 | -0.026 | -0.135 | 0.132 | -0.048 |  | -0.157 | -0.041 | -0.224 | -0.026 | -0.142 | 0 | 0 | -0.05 | 0.094 |
| ESS2 (UniProt Q96DF8) | 0.041 | -0.025 | 0.113 | -0.055 | -0.038 | 0 | -0.013 | -0.142 | -0.012 | 0.01 | -0.022 | 0.046 | -0.019 | 0.052 | -0.125 | -0.088 | 0.005 | -0.083 | -0.037 | 0.073 |
| F5 (UniProt P12259) | -0.003 | 0.139 | 0.134 | -0.076 | 0.133 | 0.081 | -0.079 | -0.068 | 0.037 | 0.039 | -0.032 | -0.05 | -0.051 | 0.613 (active) | -0.074 | 0.026 | 0.059 | 0.074 | -0.089 | 0.034 |
| DEGS1 (UniProt O15121) | 0.088 | -0.022 | 0.036 | -0.521 (active) | 0.046 | -0.18 | 0.002 | 0.029 | 0.002 | 0.106 |  | -0.048 | 0.027 | 0.039 | 0.028 | -0.002 | -0.018 | 0 | -0.013 | -0.034 |
| DTWD1 (UniProt Q8N5C7) | 0.007 | -0.02 | -0.122 | -0.014 | 0.007 | -0.03 | 0.011 | 0.152 | 0.051 | -0.143 | -0.227 | -0.081 | 0.031 | -0.115 | -0.057 | 0.069 | 0.031 | 0.124 | 0.078 | 0.044 |
| ERCC2 (UniProt P18074) | -0.016 | -0.035 | -0.062 | 0.051 | -0.01 | -0.094 | -0.013 | -0.027 | 0.177 | -0.005 | -0.024 | 0.018 | 0.068 | 0.063 | 0.001 | -0.03 | -0.021 | 0.042 | -0.061 | 0.049 |
| ELAC1 (UniProt Q9H777) | 0.094 | 0.006 | 0.051 |  | -0.056 | -0.031 | 0.153 | 0.049 | 0.063 | 0.022 | 0.022 | 0.083 | -0.06 | 0.122 |  | 0.112 |  | 0.049 | 0.06 | -0.009 |
| DNAJC24 (UniProt Q6P3W2) | 0.185 | -0.081 | -0.038 | -0.094 | -0.033 | 0.116 | 0.059 | -0.351 (active) | 0.038 | 0.099 | -0.06 | 0.199 | 0.004 |  | 0.045 | 0.018 | -0.112 |  | -0.111 | 0.034 |
